Assay [1] is described as follows: rapamycin-like changes in RPL19A-GFP expression – cell-based, S. cerevisiae, multiplex flow cytometry, primary screen (AID 1862; in the data active = percent of DMSO control GFP below about 86%;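 note: lower values mimic rapamycin by blocking the RPL19A rise seen in DMSO cells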). Particulars: S. cerevisiae RPL19A-GFP strain, flow cytometry fluorescence, 3 h; at 10 µM; stronger effect = lower value. In general terms: Flow cytometry measures light scatter and fluorescence of single cells or particles in a stream.
A short description of assay [2]: TOR pathway GLN3 branch reporter MEP2-GFP changes – S. cerevisiae, multiplex flow cytometry, primary screen (AID 1867;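 active = GFP response, as percent of the DMSO control, above the screen-wide mean plus 3 SD, about 139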;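 note: median GFP channel fluorescence of barcode-gated MEP2-GFP cells measured by flow cytometry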). The following applies: S. cerevisiae MEP2-GFP strain, 3 h, at 10 µM, stronger effect = higher value, 100% means same as DMSO wells.
Assay [3] in a line: TOR pathway RTG branch CIT2 reporter changes – S. cerevisiae, GFP fusion, multiplex flow cytometry, primary screen (AID 1870;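 active = percent response above a set limit, the screen-wide mean plus 3 SD, cut at about 130% in these data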;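 note: barcoded CIT2-GFP strain pooled with four other GFP strains with rapamycin as positive control; median GFP fluorescence per well over plate mean of DMSO wells so 100% = DMSO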). Particulars: S. cerevisiae CIT2-GFP expression, 3 h, at 10 µM, stronger effect = higher value.
Assay [4] in a line: TOR pathway LAP4-GFP level changes – S. cerevisiae, multiplex flow cytometry, primary screen (AID 1873). Particulars: S. cerevisiae LAP4-GFP expression, 3 h, at 10 µM, stronger effect = higher value.
The nature of assay [5]: yeast AGP1-GFP level changes, GLN3 branch – cell-based, multiplex flow cytometry, S. cerevisiae, primary screen (AID 1887;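 active = GFP signal above the screen-wide mean plus 3 SD, that is over about 124.5% of the solvent control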;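 note: AGP1-GFP fusion strain of S. cerevisiae within a five-strain barcoded multiplex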). The following applies: 3 h, at 10 µM, stronger effect = higher value.
Assay [6] is described as follows: reduced mouse 2C T cell binding to pMHC/ICAM-1 vesicles – MLPCN validation set, flow cytometry, LFA-1/ICAM-1 modulator project, pilot screen (AID 2523;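 active = response below a set limit, under 55% cells CD8-positive and vesicle-bound, and CD8 cells' 90th-percentile brightness under 279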;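 for vesicle binding response: mean PE anti-B7-1 fluorescence of CD8+ cells relative to row control; 100% = QL9-loaded vesicles with DMSO vehicle in the same plate row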). Particulars: 2C mouse CD8+ T cells, at 7 µM, stronger effect = lower value; double positive events: measured here: CD8+/vesicle+ event percentage.
In assay [7] the target is Integrin beta-1 (Homo sapiens) + Integrin alpha-4 (Homo sapiens) (UniProt P13612+P05556). Put plainly: alpha4beta1 integrin LIBS antibody binding reduction – U937 cells, HUTS-21 mAb, flow cytometry, validation set, VLA-4 allosteric modulator project, pilot screen (AID 2674;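 active = inhibition above 50%, about 3 SD of the validation set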;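 note: antibody binding induced by the VLA-4 ligand LDV present at three times its Kd; 0% = LDV ligand with antibody and no compound and 100% = antibody without LDV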). Particulars: HUTS-21 LIBS mAb binding, at 6.7 µM, stronger effect = higher value, binding induced by LDV ligand.

Assay [8] is described as follows: calorie-restriction mimetic ROS inhibitors, yeast – validation compound set, pilot screen (AID 2706;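 active = superoxide response below 65% of plate, a cut near 3 SD across the whole screen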;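 note: yeast exposed to compound for one week at 30 degrees C before staining; 100% = mean of all compound wells on the same plate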). The following applies: S. cerevisiae aging, superoxide DHE fluorescence; at 10 µM; stronger effect = lower value.
Assay [9] addresses Beta-adrenergic receptor kinase 1 (Homo sapiens) (UniProt P25098). Put plainly: GRK2 binders displacing RNA aptamer, biochemical, validation, human GRK2, bead flow cytometry (AID 488806;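 active = aptamer binding inhibition above 30%, about 3 SD of noise from non-fluorescent compounds; inactive = inhibition at or below 30%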). The following applies: bead-bound GRK2, FAM-aptamer displacement, at 10 µM, stronger effect = higher value.
The target of assay [10] is Beta-2 adrenergic receptor (Homo sapiens) (UniProt P07550). Kind of assay: agonist-induced loss of surface beta2AR – cell-based, FAP fluorogen, flow cytometry, validation set, pilot screen (AID 504459;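 active = percent response above 42, roughly 3 SD of non-fluorescent test compounds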;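 note: agonist-driven loss of surface beta2AR via internalization measured by FAP dye flow cytometry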). The following applies: Am2.2-beta2AR cells, at 10 µM, stronger effect = higher value.
Assay [11] has as its target AP-2 complex subunit beta (Homo sapiens) (UniProt P63010). Kind of assay: beta-arrestin/AP2 interaction blockers – biochemical, validation set, GST-AP2 beads, flow cytometry, pilot screen (AID 504541;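 active = inhibition above 54%, about 3 SD of non-fluorescent compounds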;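 note: AP2 carries R879A mutation and is captured from E. coli lysate; bead-bound FITC arrestin peptide fluorescence measuring arrestin peptide binding to AP2; 0% = DMSO wells and 100% = excess unlabeled arrestin peptide control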). The following applies: FITC arrestin peptide, at 10 µM, stronger effect = higher value, AP2 beta2 appendage fragment, R879A mutant.
Assay [12] in a line: cytosolic pH regulators acting via V-ATPase – S. cerevisiae, pHLuorin, HTS validation (AID 504600; in the data active = response above about 15%;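 note: plate controls were DMSO for no effect and reference compound for full effect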). Particulars: V-ATPase proton transport, at 10 µM, stronger effect = higher value.
Assay [13] relates to anti-desmoglein-3 scFv antibody binding to human DSG3. Put plainly: blockers of pathogenic pemphigus antibody–desmoglein-3 binding – biochemical, validation compound set, bead-based, flow cytometry, pilot screen (AID 588368;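 active = binding below the plate cutoff, the plate median minus 3 SD, with a reading above zero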;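 note: signal is the median channel fluorescence of bead-bound GFP antibody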). Particulars: Protein G beads, DSG3-Fc, scFv-GFP binding, at 10 µM, stronger effect = lower value.
Assay [14] is described as follows: Nile Red efflux blockade in pump-expressing yeast – validation compound set, multiplex, phenotypic, pilot screen (AID 588506;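 active = efflux inhibition above 0.42, the validation set average plus 4 SD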;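 note: Nile Red retained in cells so higher fluorescence means more efflux inhibition; 0 = negative control wells and 1 = enniatin B 25 µM full block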). The following applies: S. cerevisiae pump-expressing triplex, Nile Red efflux flow cytometry; at 10 µM; stronger effect = higher value; the pumps come from Candida albicans.
Assay [15] addresses ATP-binding cassette sub-family B member 6 (Homo sapiens) (UniProt Q9NP58). Put plainly: blockers of ABCB6-driven porphyrin uptake – K562-ABCB6 cells, flow cytometry, validation set, pilot screen (AID 588550;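 active = inhibition above the screen-wide mean plus 3 SD, about 51%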;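 note: 0% = DMSO wells and 100% = benzethonium chloride 70 µM positive control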). Particulars: K562-ABCB6 porphyrin accumulation, 1 h, at 10 µM, stronger effect = higher value.
The nature of assay [16]: AML differentiation inducers, ER-HoxA9 marrow cells – cell-based, GFP/MAC1 double positive, flow cytometry, validation set, primary screen (AID 588685;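 active = differentiation response of at least 50%, scaled between solvent and reference control, from cells with both markers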;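 note: compound exposure lasts four days before antibody staining and flow analysis; 0% = DMSO wells and 100% = 5 µM fulvestrant positive control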). The following applies: stronger effect = higher value, normalized: vehicle 0, fulvestrant 100.

The text below walks through data of PubChem BioAssay.

SMILES strings stand for the structures. Records with an inconclusive call do not appear. Activity calls are given as the source filed them.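 Rule for the calls, unless noted: active = GFP signal, as percent of the solvent control, above the screen mean plus 3 SD, about 149; inconclusive = no reading because the compound's own fluorescence upset strain identification; inactive = the rest.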

Integrin beta-1 (Homo sapiens) + Integrin alpha-4 (Homo sapiens), sequence (P05556 whole entry, looked up): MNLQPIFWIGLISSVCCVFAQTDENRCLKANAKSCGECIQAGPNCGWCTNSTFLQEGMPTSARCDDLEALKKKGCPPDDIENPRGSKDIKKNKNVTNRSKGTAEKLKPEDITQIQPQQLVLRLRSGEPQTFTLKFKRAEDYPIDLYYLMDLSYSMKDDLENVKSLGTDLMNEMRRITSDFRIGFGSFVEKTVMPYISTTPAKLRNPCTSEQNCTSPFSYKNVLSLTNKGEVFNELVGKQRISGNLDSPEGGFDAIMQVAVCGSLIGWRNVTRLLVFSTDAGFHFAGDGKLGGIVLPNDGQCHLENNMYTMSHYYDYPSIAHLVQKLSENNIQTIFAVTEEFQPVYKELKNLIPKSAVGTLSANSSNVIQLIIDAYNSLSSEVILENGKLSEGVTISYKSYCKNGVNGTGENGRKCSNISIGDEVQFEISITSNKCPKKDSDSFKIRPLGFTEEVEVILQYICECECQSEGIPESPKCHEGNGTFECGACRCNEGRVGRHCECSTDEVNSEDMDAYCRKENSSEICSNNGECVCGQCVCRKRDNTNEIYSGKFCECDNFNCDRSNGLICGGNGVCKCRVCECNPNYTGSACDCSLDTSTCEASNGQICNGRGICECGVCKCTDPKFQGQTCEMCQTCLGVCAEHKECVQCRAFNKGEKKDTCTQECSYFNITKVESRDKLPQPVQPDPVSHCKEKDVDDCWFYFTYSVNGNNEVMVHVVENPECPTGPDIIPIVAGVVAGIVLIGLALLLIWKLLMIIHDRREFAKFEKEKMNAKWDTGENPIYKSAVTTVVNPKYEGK
Integrin beta-1 (Homo sapiens) + Integrin alpha-4 (Homo sapiens), sequence (P13612 whole entry, looked up): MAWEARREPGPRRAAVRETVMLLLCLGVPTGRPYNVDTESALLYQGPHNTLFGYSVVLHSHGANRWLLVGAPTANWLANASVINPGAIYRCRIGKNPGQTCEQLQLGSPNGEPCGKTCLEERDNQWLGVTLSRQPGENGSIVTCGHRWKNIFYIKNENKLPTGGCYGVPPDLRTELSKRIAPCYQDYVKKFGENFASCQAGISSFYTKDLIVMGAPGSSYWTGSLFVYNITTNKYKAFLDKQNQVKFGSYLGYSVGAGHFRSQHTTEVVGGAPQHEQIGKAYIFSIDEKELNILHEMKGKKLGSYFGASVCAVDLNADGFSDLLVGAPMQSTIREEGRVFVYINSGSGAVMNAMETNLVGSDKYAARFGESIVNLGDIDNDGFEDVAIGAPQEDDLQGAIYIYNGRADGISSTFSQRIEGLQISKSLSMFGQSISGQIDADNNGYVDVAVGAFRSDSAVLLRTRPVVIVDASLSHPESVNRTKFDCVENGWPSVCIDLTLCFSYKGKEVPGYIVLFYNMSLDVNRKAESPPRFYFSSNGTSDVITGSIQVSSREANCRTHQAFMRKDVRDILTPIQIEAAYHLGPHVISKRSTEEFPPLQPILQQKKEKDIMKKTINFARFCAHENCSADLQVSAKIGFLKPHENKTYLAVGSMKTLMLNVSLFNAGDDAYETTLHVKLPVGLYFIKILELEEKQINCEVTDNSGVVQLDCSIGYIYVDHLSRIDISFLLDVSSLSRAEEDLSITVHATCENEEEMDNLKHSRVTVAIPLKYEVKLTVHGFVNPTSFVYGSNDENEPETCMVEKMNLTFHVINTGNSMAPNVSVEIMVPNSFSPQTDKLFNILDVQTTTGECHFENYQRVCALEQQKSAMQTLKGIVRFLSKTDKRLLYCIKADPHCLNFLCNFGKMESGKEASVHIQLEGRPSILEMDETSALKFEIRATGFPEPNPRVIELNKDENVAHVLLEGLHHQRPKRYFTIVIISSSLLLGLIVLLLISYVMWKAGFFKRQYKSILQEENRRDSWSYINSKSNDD
ATP-binding cassette sub-family B member 6 (Homo sapiens), sequence (Q9NP58 whole entry, looked up): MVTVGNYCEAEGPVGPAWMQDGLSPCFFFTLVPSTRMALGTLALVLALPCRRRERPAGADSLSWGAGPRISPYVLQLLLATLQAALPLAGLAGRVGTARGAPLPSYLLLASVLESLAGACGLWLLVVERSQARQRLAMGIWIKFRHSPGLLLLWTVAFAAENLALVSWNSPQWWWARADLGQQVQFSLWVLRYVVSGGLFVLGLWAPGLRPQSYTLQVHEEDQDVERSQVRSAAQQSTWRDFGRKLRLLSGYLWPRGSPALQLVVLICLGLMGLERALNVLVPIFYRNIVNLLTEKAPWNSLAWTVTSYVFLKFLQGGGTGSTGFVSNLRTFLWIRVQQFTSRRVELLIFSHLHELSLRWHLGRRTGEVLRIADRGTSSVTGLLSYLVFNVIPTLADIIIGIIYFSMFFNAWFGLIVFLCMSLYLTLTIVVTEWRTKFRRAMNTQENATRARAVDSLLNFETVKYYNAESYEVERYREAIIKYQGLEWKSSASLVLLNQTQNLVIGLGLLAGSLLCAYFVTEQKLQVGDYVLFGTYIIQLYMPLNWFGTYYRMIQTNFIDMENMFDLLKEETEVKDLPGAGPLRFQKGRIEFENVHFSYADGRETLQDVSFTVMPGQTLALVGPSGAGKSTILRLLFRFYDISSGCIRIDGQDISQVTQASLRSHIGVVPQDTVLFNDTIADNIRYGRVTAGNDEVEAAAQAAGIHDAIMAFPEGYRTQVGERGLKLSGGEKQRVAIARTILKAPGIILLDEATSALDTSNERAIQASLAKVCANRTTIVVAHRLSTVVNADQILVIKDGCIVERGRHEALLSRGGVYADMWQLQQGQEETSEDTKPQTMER
Beta-adrenergic receptor kinase 1 (Homo sapiens), sequence (P25098 whole entry, looked up): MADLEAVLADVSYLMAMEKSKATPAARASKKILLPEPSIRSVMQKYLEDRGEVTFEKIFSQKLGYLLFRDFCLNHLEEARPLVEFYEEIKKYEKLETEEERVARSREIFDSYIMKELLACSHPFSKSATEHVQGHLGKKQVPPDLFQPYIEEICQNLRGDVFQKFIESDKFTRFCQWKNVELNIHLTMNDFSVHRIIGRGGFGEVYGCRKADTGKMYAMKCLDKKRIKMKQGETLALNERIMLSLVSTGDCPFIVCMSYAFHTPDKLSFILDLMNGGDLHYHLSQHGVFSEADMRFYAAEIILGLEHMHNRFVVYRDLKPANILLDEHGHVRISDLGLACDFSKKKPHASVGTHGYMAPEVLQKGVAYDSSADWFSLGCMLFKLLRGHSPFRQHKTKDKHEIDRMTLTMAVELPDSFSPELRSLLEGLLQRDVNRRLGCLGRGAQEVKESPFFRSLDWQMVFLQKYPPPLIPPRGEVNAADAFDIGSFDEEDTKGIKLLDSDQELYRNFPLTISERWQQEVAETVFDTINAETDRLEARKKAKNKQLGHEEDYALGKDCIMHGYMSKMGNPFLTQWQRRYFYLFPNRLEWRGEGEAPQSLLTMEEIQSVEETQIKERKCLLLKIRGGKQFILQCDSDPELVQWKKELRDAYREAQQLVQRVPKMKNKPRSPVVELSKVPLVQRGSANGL
Beta-2 adrenergic receptor (Homo sapiens), sequence (P07550 whole entry, looked up): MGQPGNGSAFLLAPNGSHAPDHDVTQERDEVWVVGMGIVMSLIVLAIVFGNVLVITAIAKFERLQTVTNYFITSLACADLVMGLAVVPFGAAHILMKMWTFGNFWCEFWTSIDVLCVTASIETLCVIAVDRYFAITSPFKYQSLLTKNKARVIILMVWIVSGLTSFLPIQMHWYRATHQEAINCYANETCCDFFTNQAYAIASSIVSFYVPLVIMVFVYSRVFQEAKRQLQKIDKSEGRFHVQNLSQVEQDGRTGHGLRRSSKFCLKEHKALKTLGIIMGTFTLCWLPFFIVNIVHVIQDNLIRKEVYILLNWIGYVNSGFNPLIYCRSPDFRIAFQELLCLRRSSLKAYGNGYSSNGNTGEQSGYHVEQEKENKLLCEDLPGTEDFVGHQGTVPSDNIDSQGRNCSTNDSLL
AP-2 complex subunit beta (Homo sapiens), sequence (P63010 whole entry, looked up, the tested form may be a part, one chain of several): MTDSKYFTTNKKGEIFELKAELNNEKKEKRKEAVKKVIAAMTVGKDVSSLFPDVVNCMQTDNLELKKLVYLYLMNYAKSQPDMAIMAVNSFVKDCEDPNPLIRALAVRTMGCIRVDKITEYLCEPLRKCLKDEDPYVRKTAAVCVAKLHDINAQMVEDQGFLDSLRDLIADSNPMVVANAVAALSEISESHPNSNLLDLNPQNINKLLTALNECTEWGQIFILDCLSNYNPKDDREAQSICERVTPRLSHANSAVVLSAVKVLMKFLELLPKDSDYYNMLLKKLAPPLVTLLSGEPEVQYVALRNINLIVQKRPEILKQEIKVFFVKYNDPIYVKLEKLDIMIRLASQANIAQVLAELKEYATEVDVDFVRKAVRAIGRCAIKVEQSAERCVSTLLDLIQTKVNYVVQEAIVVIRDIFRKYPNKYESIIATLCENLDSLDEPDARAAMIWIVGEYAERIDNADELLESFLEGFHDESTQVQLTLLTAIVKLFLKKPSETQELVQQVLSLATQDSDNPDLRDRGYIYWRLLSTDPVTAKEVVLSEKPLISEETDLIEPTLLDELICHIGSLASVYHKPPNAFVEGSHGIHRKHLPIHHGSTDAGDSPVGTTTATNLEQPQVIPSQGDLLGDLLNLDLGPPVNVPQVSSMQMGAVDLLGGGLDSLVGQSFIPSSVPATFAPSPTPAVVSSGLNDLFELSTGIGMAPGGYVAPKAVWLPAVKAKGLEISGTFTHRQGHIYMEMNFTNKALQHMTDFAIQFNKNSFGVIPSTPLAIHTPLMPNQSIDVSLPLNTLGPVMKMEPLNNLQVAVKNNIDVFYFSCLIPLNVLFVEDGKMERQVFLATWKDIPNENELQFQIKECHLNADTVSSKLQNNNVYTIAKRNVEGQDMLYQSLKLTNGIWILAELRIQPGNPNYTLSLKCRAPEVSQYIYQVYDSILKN

In the case of `Cc1ccc(S(=O)(=O)Oc2ccccc2/C=N/N=C(N)N)cc1`, in assay [1], the percent of DMSO control GFP was 102% (inactive). In addition, the GFP response vs DMSO in assay [2] was 103% (inactive); in assay [4], 93.7% (inactive). Further, the percent response of DMSO control in [3] is 104% (inactive). Moreover, in assay [5], the GFP response, % of DMSO is 103% (inactive). The double positive events in assay [6] amounted to 68.2%. Also, the vesicle binding response in assay [6] is 172% (inactive). Also, the inhibition is 12.6% (inactive) in [7], 6.93% (inactive) in [11] and 7% (inactive) in assay [15]. Further, the superoxide response (% of plate) in [8] was 97.8% (inactive). In [9], the aptamer binding inhibition was 1% (inactive). The response in assay [10] is 7.63% (inactive); in [12], -0.49% (inactive). The binding (% of control) in assay [13] was 103% (inactive). Moreover, the efflux inhibition (fraction of control) in assay [14] is 0.01 (inactive). Further, the differentiation response in assay [16] is -2.64% (inactive).

As for `CCc1ccc(/C=C2\Oc3cc(OC(=O)N4CCOCC4)ccc3C2=O)cc1`, in assay [1], the percent of DMSO control GFP is 98.7% (inactive). For the same compound, the GFP response vs DMSO was 99.6% (inactive) in assay [2] and 125% (inactive) in assay [4]. Besides, the percent response of DMSO control in [3] is 83.4% (inactive). The GFP response, % of DMSO in [5] was 79.8% (inactive). In assay [6], the double positive events was 64.9%. In addition, in [6], the vesicle binding response is 164% (inactive). For the same compound, the inhibition in assay [7] was 11.7% (inactive); in assay [11], -5.57% (inactive); in assay [15], 0% (inactive). Moreover, the superoxide response (% of plate) in assay [8] is 173% (inactive). Also, the aptamer binding inhibition in assay [9] was 4% (inactive). Further, the results for the response in assay [10] and in [12] were -17.4% (inactive) and 1.83% (inactive), respectively. In assay [13], the binding (% of control) is 99.3% (inactive). Moreover, the efflux inhibition (fraction of control) in assay [14] is 0.29 (inactive). Besides, the differentiation response in assay [16] was 6.83% (inactive).

Take `COc1ccc(C=O)c(OC)c1`: in assay [1], the percent of DMSO control GFP is 100% (inactive). The figures for the GFP response vs DMSO in [2] and in assay [4] were 98.6% (inactive) and 99.5% (inactive), respectively. Also, in assay [3], the percent response of DMSO control is 99% (inactive). Further, the GFP response, % of DMSO in assay [5] was 104% (inactive). The compound also showed a double positive events in assay [6] of 60.9%. In addition, the vesicle binding response in assay [6] is 188% (inactive). Further, the inhibition in assay [7] was 26.1% (inactive); in [11], 62.3% (active); in assay [15], -6% (inactive). The superoxide response (% of plate) in assay [8] is 93.3% (inactive). The aptamer binding inhibition in assay [9] was 1% (inactive). For the same compound, the figures for the response in assay [10] and in assay [12] were -22.1% (inactive) and -1.57% (inactive), respectively. Besides, the binding (% of control) in [13] was 101% (inactive). Further, the efflux inhibition (fraction of control) in assay [14] is 0.08 (inactive). Further, the differentiation response in [16] is -9.91% (inactive).

Consider `COc1ccc(-c2cc(=O)oc3cc(OC(C)C(=O)O)ccc23)cc1` (stereo not drawn), for which, in [1], the percent of DMSO control GFP was 107% (inactive). Further, the GFP response vs DMSO in [2] is 94.7% (inactive); in assay [4] it was 104% (inactive). Moreover, in assay [3], the percent response of DMSO control was 93.8% (inactive). Further, in [5], the GFP response, % of DMSO was 107% (inactive). Also, the double positive events in assay [6] amounted to 63.4%. Further, in [6], the vesicle binding response is 124% (inactive). Also, the inhibition was 11.7% (inactive) in assay [7], 6.04% (inactive) in [11] and 3% (inactive) in [15]. Besides, in [8], the superoxide response (% of plate) is 115% (inactive). For the same compound, in assay [9], the aptamer binding inhibition was 3% (inactive). Moreover, the figures for the response in assay [10] and in [12] were -24.8% (inactive) and 1.91% (inactive), respectively. For the same compound, the binding (% of control) in [13] is 108% (inactive). Also, in assay [14], the efflux inhibition (fraction of control) was 0 (inactive). Also, the differentiation response in [16] is 19.6% (inactive).

As usually defined, the inhibition is the drop in the measured response relative to a control, in per cent.
